According to the supplement of paper PMC11732987, “Enantioselective OTUD7B fragment discovery through chemoproteomics screening and high-throughput optimisation” (Communications Chemistry, 2025):

Key:
Test in all cases: log2 ratio of Biotin-Ahx-Ub-VS probe labelling (fragment/DMSO); higher = less target engagement (more negative = stronger competition), active = hit call of the paper (q ≤ 0.05, log2 ratio ≤ -1)
Conditions in all cases: compound concentration: 200 uM; treatment time: 3 h
OTUD6B = target: T1, OTUD6B (UniProt Q8N6M0)
T1 sequence (whole entry): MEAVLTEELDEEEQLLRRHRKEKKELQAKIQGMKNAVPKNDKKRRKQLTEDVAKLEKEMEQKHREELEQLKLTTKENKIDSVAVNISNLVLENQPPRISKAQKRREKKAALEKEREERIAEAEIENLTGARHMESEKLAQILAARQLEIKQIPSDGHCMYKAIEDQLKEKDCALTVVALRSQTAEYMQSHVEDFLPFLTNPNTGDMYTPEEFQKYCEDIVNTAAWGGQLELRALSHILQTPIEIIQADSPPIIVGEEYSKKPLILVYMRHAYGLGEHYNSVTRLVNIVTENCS
Method in brief: (§1)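 HEK293T lysate (495 µg per sample, in Tris/CHAPS/IGEPAL buffer with protease inhibitors) was exposed in triplicate for 3 h to fragment at 200 µM or to vehicle, then to Biotin-Ahx-Ub-VS at 0.5 µM final for 1 h. Labelled DUBs were enriched on NeutrAvidin, digested with LysC and trypsin, and analysed by diaPASEF LC-MS/MS. Spectronaut label-free quantities were normalised to the global median, and values are average log2 ratios of fragment over vehicle from an unpaired t-test. Only proteins with ≥2 unique peptides were used.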

OTUD7B = target: T2, OTUD7B (UniProt Q6GQQ9)
T2 sequence (whole entry): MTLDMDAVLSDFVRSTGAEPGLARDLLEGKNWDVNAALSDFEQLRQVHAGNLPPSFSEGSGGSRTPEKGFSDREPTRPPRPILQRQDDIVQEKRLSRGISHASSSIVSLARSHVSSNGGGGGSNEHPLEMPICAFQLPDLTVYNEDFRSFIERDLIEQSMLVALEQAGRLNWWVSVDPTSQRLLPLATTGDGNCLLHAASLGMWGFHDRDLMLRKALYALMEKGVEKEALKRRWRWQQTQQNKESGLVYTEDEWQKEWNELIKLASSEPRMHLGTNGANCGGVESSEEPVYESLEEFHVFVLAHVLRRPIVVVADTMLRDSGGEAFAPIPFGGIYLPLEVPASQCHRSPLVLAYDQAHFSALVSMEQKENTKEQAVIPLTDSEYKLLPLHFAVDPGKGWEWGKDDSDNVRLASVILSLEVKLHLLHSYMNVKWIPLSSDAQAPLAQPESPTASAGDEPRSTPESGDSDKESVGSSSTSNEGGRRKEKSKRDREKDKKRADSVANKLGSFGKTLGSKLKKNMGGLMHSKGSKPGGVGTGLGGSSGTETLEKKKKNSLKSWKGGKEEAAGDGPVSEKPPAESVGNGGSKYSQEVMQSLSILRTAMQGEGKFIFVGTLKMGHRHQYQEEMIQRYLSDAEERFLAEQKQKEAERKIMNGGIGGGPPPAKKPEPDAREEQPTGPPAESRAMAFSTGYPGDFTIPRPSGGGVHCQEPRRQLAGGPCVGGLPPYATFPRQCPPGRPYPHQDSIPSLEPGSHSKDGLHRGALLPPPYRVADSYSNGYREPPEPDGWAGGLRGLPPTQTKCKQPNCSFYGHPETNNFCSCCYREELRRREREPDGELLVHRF
Method in brief: as §1

PRPF8 = PRPF8 (UniProt Q6P2Q9)
Method in brief: as §1

PSMD7 = target: T3, PSMD7 (UniProt P51665)
T3 sequence (whole entry): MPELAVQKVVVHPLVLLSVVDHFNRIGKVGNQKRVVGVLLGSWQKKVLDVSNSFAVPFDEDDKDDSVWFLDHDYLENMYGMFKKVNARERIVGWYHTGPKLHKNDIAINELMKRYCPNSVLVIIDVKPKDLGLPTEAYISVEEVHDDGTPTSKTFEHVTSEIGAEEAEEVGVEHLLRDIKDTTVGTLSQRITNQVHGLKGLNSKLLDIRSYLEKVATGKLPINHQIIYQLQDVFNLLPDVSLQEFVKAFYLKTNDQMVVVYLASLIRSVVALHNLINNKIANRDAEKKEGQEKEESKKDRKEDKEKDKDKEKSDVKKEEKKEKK
Method in brief: as §1

UCHL1 = UCHL1 (UniProt P09936)
Method in brief: as §1

UCHL3 = target: T4, UCHL3 (UniProt P15374)
T4 sequence (whole entry): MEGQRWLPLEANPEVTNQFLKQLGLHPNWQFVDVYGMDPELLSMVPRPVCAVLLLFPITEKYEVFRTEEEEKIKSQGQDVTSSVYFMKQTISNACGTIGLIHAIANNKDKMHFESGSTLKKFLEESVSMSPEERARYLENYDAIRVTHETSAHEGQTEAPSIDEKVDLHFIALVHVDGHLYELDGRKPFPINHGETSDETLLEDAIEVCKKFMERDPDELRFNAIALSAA
Method in brief: as §1

UCHL5 = target: T5, UCHL5 (UniProt Q9Y5K5)
T5 sequence (whole entry): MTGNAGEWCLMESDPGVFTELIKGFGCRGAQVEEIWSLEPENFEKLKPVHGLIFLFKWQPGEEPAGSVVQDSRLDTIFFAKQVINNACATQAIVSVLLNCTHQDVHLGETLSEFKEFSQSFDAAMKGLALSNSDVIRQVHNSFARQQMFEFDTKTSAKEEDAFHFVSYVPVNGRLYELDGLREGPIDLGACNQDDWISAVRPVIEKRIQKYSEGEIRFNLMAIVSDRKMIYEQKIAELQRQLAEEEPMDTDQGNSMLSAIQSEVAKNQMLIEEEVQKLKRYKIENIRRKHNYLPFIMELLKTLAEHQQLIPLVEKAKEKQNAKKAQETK
Method in brief: as §1

USP10 = USP10 (UniProt Q14694)
Method in brief: as §1

USP15 = target: T6, USP15 (UniProt Q9Y4E8)
T6 sequence (whole entry): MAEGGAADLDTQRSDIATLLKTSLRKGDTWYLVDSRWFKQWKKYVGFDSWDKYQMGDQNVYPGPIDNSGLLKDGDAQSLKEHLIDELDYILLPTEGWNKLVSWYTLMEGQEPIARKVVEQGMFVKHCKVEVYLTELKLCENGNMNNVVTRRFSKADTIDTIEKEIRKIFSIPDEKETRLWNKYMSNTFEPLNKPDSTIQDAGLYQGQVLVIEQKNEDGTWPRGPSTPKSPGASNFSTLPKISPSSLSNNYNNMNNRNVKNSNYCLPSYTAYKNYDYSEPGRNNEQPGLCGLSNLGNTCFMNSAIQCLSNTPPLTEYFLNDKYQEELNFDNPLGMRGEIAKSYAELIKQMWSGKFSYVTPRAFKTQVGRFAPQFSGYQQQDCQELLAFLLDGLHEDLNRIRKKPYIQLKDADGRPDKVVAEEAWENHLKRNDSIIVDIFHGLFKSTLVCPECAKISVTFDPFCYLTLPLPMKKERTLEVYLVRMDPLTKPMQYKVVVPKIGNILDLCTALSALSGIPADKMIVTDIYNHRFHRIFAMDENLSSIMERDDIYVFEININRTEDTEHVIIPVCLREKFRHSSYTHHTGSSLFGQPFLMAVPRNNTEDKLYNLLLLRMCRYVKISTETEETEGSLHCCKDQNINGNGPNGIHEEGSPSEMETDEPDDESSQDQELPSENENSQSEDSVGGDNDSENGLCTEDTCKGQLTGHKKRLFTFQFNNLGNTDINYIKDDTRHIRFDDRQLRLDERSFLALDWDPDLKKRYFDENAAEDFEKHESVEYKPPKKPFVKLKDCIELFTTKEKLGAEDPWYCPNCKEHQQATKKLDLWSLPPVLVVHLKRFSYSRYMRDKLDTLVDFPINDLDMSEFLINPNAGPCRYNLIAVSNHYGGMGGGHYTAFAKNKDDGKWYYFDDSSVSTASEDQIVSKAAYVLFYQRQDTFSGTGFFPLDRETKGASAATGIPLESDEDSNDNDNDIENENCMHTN
Method in brief: as §1

USP16 = USP16 (UniProt Q9Y5T5)
Method in brief: as §1

Measured: log2 ratio of Biotin-Ahx-Ub-VS probe labelling

Chain of UCHL1 (P09936 whole entry, looked up): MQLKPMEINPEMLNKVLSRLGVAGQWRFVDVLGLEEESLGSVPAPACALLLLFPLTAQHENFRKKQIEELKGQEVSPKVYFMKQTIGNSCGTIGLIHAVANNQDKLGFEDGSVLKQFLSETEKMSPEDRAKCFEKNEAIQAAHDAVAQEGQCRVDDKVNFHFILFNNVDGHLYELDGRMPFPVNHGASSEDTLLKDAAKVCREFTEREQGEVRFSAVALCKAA
Chain of USP10 (Q14694 whole entry): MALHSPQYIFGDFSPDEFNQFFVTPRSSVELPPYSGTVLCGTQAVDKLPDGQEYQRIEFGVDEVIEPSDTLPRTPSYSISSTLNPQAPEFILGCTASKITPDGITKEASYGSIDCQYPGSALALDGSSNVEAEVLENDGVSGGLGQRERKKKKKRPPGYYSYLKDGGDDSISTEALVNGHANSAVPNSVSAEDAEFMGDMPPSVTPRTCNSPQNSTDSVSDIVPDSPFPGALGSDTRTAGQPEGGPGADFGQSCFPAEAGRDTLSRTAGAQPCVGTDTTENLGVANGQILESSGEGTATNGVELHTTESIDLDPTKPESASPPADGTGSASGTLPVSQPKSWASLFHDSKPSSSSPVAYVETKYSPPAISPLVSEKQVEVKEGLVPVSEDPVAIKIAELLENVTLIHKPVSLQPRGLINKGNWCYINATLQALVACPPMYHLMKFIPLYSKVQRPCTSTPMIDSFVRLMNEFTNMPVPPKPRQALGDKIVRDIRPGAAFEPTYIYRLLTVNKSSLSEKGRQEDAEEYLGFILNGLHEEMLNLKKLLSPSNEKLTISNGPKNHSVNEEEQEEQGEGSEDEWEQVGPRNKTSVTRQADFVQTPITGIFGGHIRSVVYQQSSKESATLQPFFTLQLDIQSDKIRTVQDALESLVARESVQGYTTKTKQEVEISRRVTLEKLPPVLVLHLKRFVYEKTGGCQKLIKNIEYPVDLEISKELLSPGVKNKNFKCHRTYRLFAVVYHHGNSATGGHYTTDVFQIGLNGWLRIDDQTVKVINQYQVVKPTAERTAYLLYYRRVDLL
Chain of USP16 (Q9Y5T5 whole entry, looked up): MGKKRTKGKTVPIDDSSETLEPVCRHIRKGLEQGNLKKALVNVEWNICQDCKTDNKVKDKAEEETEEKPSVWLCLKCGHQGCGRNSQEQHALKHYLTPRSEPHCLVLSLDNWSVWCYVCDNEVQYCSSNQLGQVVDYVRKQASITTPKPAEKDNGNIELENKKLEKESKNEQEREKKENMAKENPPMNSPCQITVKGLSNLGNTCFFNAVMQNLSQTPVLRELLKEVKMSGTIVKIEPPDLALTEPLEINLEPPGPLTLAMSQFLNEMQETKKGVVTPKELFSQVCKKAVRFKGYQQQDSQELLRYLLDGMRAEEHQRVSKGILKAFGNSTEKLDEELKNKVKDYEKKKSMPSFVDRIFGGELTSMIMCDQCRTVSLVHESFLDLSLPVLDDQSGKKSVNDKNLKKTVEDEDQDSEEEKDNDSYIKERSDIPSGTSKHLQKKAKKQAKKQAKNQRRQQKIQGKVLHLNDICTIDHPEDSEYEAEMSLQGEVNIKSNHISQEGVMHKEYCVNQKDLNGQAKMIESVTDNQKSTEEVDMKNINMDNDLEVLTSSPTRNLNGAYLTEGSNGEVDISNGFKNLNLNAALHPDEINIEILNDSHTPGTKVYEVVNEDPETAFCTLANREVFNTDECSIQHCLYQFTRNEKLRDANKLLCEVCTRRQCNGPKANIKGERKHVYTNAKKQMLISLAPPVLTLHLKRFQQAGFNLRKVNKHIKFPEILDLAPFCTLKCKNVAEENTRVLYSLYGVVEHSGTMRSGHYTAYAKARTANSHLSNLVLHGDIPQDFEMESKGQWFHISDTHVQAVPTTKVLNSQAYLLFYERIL

O=C(CCl)N1CCC2(CCC(O)CC2)CC1
inactive: OTUD6B -0.306 | OTUD7B -0.236 | PRPF8 -0.102 | PSMD7 -0.109 | UCHL3 0.404 | UCHL5 -0.157 | USP10 -0.17 | USP15 -0.243 | USP16 0.0341
active: UCHL1 -1.76
